# The sample as a whole holds a higher share of hits than the screen did.
# SARS PLpro yeast = blocks SARS-CoV papain-like protease in a yeast assay. S. cerevisiae expressing SARS-CoV PLpro, growth rescue. Potency, µM (doses to about 32.9 µM), for the others: at the top dose activity, positive = growth rescue, most hits filed as activators. 0.19% of 330,000 active. AID 485353; also: potency is read from the fitted curve at half-maximal effect; 0% is about no effect; nearly all actives have a fitted effect of over 55% in size
# Tb PYK inh = blocks Trypanosoma brucei pyruvate kinase | TbPYK enzyme, Kinase-Glo Plus ATP luminescence, 45 min | 0.12% of 410,000 active | AID 624173 | Potency, µM (top dose mostly 76.8 µM), without a hit: at the top dose activity, negative = inhibition, most hits filed as inhibitors | Q57TT1; active = well fitted curve in the direction sought with a large enough effect; inconclusive = small, poorly fitted or top-dose-only effect, or another doubt; inactive = no such curve, though single readings can be large; an effect the other way counts as inactive or inconclusive; also: potency is read from the fitted curve at half-maximal effect; % is scaled to controls: 0 for no effect and ±100 for the full control effect; nearly all actives have a fitted effect of over 50% in size
#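 T. brucei PYK with substrate was exposed to pin-transferred compounds across a concentration series, then started with 130 uM ADP (final). After 45 min at room temperature, Kinase-Glo Plus luminescence was read, normalized and curve-fitted.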
# NS1 inh = blocks influenza NS1 protein function; Potency, µM (series often up to 46.1 µM), for inactives: at the top dose activity, positive = more growth; 0.4% of 270,000 active; also: potency is read from the fitted curve at half-maximal effect; actives are rising curves; nearly all actives have a fitted effect of over 50% in size
#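 S. cerevisiae expressing influenza A NS1, grown in glucose, washed, then diluted 1:100 into pH 6.0 -URA galactose medium with 23 nl compound. Growth recovery read as OD600; NS1-free strain serves as control.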
# Shiga inhibitor = Shiga toxin inhibition; Vero cells, Shiga toxin protein synthesis inhibition reporter; inhibition, % at 38.7 µM; 9.2% of 290,000 active; AID 2315; in the data active = inhibition mostly above about 28%, no sharp cut-off; inactive = mostly below about 43%; also: 0% is about no effect
# Cycloheximide cs = counter-screen for Shiga toxin inhibitors: cycloheximide protein synthesis inhibition; cell reporter, cycloheximide protein synthesis inhibition counterscreen; max response, %; AID 2314; 12% of 300,000 active; in the data active = max response mostly above about 13%, no sharp cut-off; inactive = mostly below about 14%; also: read at 38.3 µM for the half of the compounds with a filed dose; 0% is about no effect
# LmPK inhibitor = blocks Leishmania mexicana pyruvate kinase activity | Q27686 | purified LmPK, Kinase-Glo ATP luminescence, 1 h | Potency, µM (series often up to 57.5 µM), for inactives: top-dose activity change, negative = inhibition, hits mostly inhibitors | 0.37% of 290,000 active | AID 1721; active = well fitted curve in the direction sought with a large enough effect; inconclusive = small, poorly fitted or top-dose-only effect, or another doubt; inactive = no such curve, though single readings can be large; an effect the other way counts as inactive or inconclusive; also: potency is read from the fitted curve at half-maximal effect; % is scaled to controls: 0 for no effect and ±100 for the full control effect
# Target sequence (Q27686 whole entry, looked up): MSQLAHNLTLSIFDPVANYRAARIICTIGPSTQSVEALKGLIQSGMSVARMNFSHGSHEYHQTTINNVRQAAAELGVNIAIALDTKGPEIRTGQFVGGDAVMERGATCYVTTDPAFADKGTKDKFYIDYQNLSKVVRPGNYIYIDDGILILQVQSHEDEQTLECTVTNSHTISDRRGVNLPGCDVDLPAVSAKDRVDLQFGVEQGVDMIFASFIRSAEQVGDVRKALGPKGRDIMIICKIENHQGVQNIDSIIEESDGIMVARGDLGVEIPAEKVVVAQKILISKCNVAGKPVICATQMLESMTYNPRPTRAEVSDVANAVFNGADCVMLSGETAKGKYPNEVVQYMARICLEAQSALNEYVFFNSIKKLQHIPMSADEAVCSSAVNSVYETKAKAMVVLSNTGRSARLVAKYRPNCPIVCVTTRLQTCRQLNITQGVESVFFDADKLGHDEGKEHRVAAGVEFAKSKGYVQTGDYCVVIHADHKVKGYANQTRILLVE
#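 Screened at intermediate enzyme activity to detect both inhibitors and activators: LmPK at 0.1 nM, with a 0.5 nM enzyme column as activation reference. PEP 0.5 mM, ADP 0.1 mM; ATP detected by luminescence after 1 h.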
# * hit, by the source's call; ? = inconclusive; . = not tested or not shown. Unless noted, calls follow the shape of the full dose curve.
SMILES,SARS PLpro yeast,Tb PYK inh,NS1 inh,Shiga inhibitor,Cycloheximide cs,LmPK inhibitor
CN(C)Cc1cccc([N+](=O)[O-])c1O,0%,-4%,11%,0,-1,-2%
COc1ccc(OCC(=O)Nc2ccc(Cl)cc2)cc1,-2%,-7%,-5%,61*,19*,2%
Cc1cc(=O)n2[nH]c(SCc3ccccc3Cl)nc2n1,-2%,3%,-1%,-5,-2,3%
COC(=O)c1sc(NC(=O)/C=C/c2ccc(C)o2)nc1C,6%,43%,11%,56*,33*,-2%
O=C(Nc1cccc(Cl)c1N1CCCC1)c1cccc(-c2cc3ccccc3oc2=O)c1,3%,1%,11%,39,26*,1%
Nc1nnc(/C=C/c2ccccc2Cl)s1,0%,-18%,-3%,47*,36*,-24%
CCc1ccc(NC(=O)N2CCCCCC2)cc1,-6%,-7%,0%,87*,49*,-7%
COc1ccccc1CN(C)C[C@@H]1OCc2cnnn2CCCC(=O)N([C@H](C)CO)C[C@H]1C,.,-8%,.,.,.,.
CC1CCN(C(=O)CCNS(=O)(=O)c2ccccc2)CC1,0%,-7%,?,56*,22*,2%
C=CC[C@H](CC(=O)N[C@H](CO)Cc1ccccc1)C(=O)N[C@@H](COC(=O)[C@@H](CC=C)Cc1ccc(F)cc1)Cc1c[nH]c2ccccc12,-6%,0%,.,.,.,.
O=[n+]1c2c(n([O-])c3cc(F)c(N4CCCC4)cc31)CCCC2,-14%,-9%,-8%,61*,30*,2%
CCc1ccc(/C=C2\SC(=S)N(CCC(=O)NCCCN3CCOCC3)C2=O)cc1,-3%,0%,-2%,46*,45*,-1%
O=C1CCCc2[nH]c(-c3ccccc3)nc21,-1%,-8%,0%,59*,37*,-27%
Cc1ccc(NC(=S)Nc2ccc3nc(-c4ccccn4)c(-c4ccccn4)nc3c2)cc1C,?,1%,25%,40,16*,2%
O=C(CSc1nc(-c2ccccc2F)nc2cc(=O)[nH]n12)Nc1cccc(C(F)(F)F)c1,.,0%,.,.,.,.
N[C@@H](Cc1ncccn1)C(=O)O,.,.,-2%,.,.,.
COc1ccc(C(=O)CC(=O)c2ccc(OC)cc2)cc1,0%,-6%,-9%,33,26*,-8%
CCOc1ccc(C(=O)NCc2cccs2)cc1,5%,-2%,-14%,83*,14,-1%
COC(=O)c1ccc(Cl)cc1NC(=O)N1CCC(CN2CCC(C)CC2)CC1,.,3%,.,.,.,.
CCOC(=O)C1C(=O)C=C(c2ccc(NS(C)(=O)=O)cc2)CC1c1ccco1 (centres undefined),-2%,-2%,-8%,12,3,-1%
COc1cccc(CN(C(=O)c2cc3ccccc3oc2=O)C2CC2)c1,-1%,-12%,-17%,78*,26*,-7%
CCCc1noc(-c2ccc(NCc3ccc(C)cc3)c([N+](=O)[O-])c2)n1,.,-6%,.,.,.,.
C/C(=N\NC(=O)c1nc2ccccn2c1C)c1cc2ccccc2o1,-1%,-3%,-1%,32,18,2%
COc1ccc(C(=O)Cc2nnc(C)s2)cc1,17%,4%,11%,105*,48*,-8%
COc1cc2[nH]c3ccccc3c2cc1C,-2%,-1%,13%,69*,53*,0%
SMILES,SARS PLpro yeast,Tb PYK inh,NS1 inh,Shiga inhibitor,Cycloheximide cs,LmPK inhibitor
CCOc1ccc(-c2nnc(SCc3nnc(-c4ccccc4)o3)n2-c2ccccc2F)cc1,-4%,-26%,-35%,52,20*,8%
Nc1nc(-c2ccc(F)cc2)cs1,-2%,-10%,-7%,38,16,-2%
O=C(Nc1nc(-c2ccccn2)cs1)c1ccc(Br)s1,6%,-8%,-161%,-4,10,5%
COc1cc(NS(=O)(=O)c2cc(Br)cc3c2N(C(=O)C2CC2)CC3)cc(OC)c1,.,1%,.,.,.,.
O=C(NNc1c2ccccc2nc2ccccc12)c1cccc(O)c1,-9%,-19%,-12%,9,8,-9%
CC(C)c1ccc(C2/C(=C(\O)c3ccc4c(c3)OCCO4)C(=O)C(=O)N2CCN2CCOCC2)cc1 (centres undefined),2%,3%,11%,3,-5,2%

# Screening results from PubChem.
